# The full ranking holds about 18,000 sequences; the median of “log2 normalized intensity” is about 0.36, and the highest 2% start at about 7.3. This is one part of a sample in which the highest values are shown more often than they occur.
# Target: T1, HNF4alpha8 (COS-7 nuclear extract) (Homo sapiens, UniProt P41235-5 1-452)
# T1 sequence: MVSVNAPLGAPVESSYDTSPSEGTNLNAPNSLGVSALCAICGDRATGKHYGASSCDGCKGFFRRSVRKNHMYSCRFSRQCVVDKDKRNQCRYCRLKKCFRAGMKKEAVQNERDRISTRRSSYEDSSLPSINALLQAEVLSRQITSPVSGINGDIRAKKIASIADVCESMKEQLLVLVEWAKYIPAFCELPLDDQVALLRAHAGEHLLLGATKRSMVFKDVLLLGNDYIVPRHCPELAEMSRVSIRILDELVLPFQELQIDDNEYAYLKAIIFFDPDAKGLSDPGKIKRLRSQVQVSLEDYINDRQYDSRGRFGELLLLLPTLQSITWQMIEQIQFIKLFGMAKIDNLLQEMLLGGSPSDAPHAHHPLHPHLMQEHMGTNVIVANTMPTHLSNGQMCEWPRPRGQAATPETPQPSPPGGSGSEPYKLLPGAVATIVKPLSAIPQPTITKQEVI
# Experiment: protein-binding microarray; COS-7 nuclear extract on double-stranded Agilent 4x180k PBM; binding buffer, salt, pH and temperature not given in the material; high values mean tight binding
# Settings: chain copies: 2; label: 3' end of strand 1 on the slide; dsDNA, one strand shown
# Procedure, shortened: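 A human HNF4α isoform was expressed in COS-7 cells by transient CaPO4 transfection, and nuclear extracts were prepared. These were applied to a custom Agilent SurePrint G3 4x180k array carrying ~44,000 test sequences in quadruplicate as double-stranded ~60-nt oligonucleotides, and an Agilent G2565CA scanner imaged bound HNF4α at 2-µm resolution. The background-corrected, normalized gProcessedSignal from Agilent software was used as the binding signal.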
row,Sequence,binding signal [log2 normalized intensity]
1,CTTCGCTGGAATGTCACAGGGATTACGATCGCCTAGGGAGATTAGAGTATCGGTCGA,0.569
2,AGTTTCAACTTAACCCCAGTTTAGCAATTTGCCTAGGGAGATTAGAGTATCGGTCGA,2.08
3,GGAGTGACCCTGGGAGCAAAGGTCAAGAGTGCCTAGGGAGATTAGAGTATCGGTCGA,7.55
4,CCTTGCCACCCACACTGCAGCAAAACTTTAGCCTAGGGAGATTAGAGTATCGGTCGA,-0.731
5,GCTCCTGTTCCTTTGTTACACTGGCTGCCCGCCTAGGGAGATTAGAGTATCGGTCGA,2.08
6,CTGGGCCCTGCCTGACCTGCCCTTTGTCCCGCCTAGGGAGATTAGAGTATCGGTCGA,6.91
7,GATGCTAGGTTTGTGAGTCCAAAGGTCAGCGCCTAGGGAGATTAGAGTATCGGTCGA,9.81
8,GAGACAGCTCCACAGCTGGACTTTGGCTGCGCCTAGGGAGATTAGAGTATCGGTCGA,6.17
9,GAGCAGCACTTTTGGAGTTTGACCTGGAGCGCCTAGGGAGATTAGAGTATCGGTCGA,6.24
10,GTAGTGGGGAGGGCATGGACTTTGGAATTAGCCTAGGGAGATTAGAGTATCGGTCGA,8.06
11,GTTATCTAATGGAGAGGATGGGGACAAAGGGCCTAGGGAGATTAGAGTATCGGTCGA,2.55
12,TATCTTCTTTCAGTGTTGACCTTTGAACATGCCTAGGGAGATTAGAGTATCGGTCGA,9.23
13,TGGGTGGGGGAAGTGTGGTCAAGGGTCAGTGCCTAGGGAGATTAGAGTATCGGTCGA,4.76
14,TTGCTTAAGCATAGCAAAAGTGACCTTTGCGCCTAGGGAGATTAGAGTATCGGTCGA,9.23
15,AGTGTAAGGACATTGCCCCCTATGTAAAGGGCCTAGGGAGATTAGAGTATCGGTCGA,4.09
16,AGTGTGTAAGTATGCTCACTGACCTCTGCCGCCTAGGGAGATTAGAGTATCGGTCGA,3.94
17,ATGCTGGTCTCCTTGCCCCACCCCCCACCCGCCTAGGGAGATTAGAGTATCGGTCGA,7.48
18,AAAGGTCACCAGTGAGCCAAGGTACCCTGGGCCTAGGGAGATTAGAGTATCGGTCGA,1.29
19,AGAGTTAGGGCCTTGCTATGGAGTGGACTTGCCTAGGGAGATTAGAGTATCGGTCGA,3.91
20,TTAACACAAGTTATTACCGTGATGTTCGTTGCCTAGGGAGATTAGAGTATCGGTCGA,1.14
21,AAAGGTCATCGCACCGGCAGGGGAGAACTTGCCTAGGGAGATTAGAGTATCGGTCGA,1.24
22,AATGCCCAGGATTCCTTTTTCACTGCTCACGCCTAGGGAGATTAGAGTATCGGTCGA,-0.85
23,AACACAGGTGACCTTTGCTCCGGTTCCCAAGCCTAGGGAGATTAGAGTATCGGTCGA,7.12

row,Sequence,binding signal [log2 normalized intensity]
1,CTCTTTTACTGTACTTCTTTAGGACTGCTCGCCTAGGGAGATTAGAGTATCGGTCGA,1.37
2,AAAAAATGGGCAAAGGACAATAATGAATAAGCCTAGGGAGATTAGAGTATCGGTCGA,-0.651
3,CTTCAAGTCAGTCAAAATGAATAGTCCTTTGCCTAGGGAGATTAGAGTATCGGTCGA,0.855
4,CCAAAGTCCAAAGTCCAGTCTTATCTGAGAGCCTAGGGAGATTAGAGTATCGGTCGA,7.93
5,ATCGCCCTTTGAGGAGGCCTTTCCTGACCCGCCTAGGGAGATTAGAGTATCGGTCGA,3.43
6,ATGGCCAGCCTTTGGACTTTGAACTGCAACGCCTAGGGAGATTAGAGTATCGGTCGA,10.1
7,ATTCCTAAGTTCCAAAGGCCATCCACATTCGCCTAGGGAGATTAGAGTATCGGTCGA,2.4
8,AAAACCATTGCAAATTGGATGTTGAACCTCGCCTAGGGAGATTAGAGTATCGGTCGA,4.51
9,GGTTCAAAGGTCATTTCTGCTTGCAACCAAGCCTAGGGAGATTAGAGTATCGGTCGA,5.81
10,GTCCAAAGGTCAGCAAGCCTGGAGTTCTGAGCCTAGGGAGATTAGAGTATCGGTCGA,5.05
11,TGCTAGAGTACTTGGACTTTAACCTTTAGAGCCTAGGGAGATTAGAGTATCGGTCGA,9.71
12,CGGTGAGGGATTGTTTAGGTACAAAGTCCAGCCTAGGGAGATTAGAGTATCGGTCGA,8.89
13,ACTCAGGCATTCTGACCTTTGTCTCCAGGCGCCTAGGGAGATTAGAGTATCGGTCGA,6.52
14,CACCTGTGTCAACATGGACTTTGTTGTTTGGCCTAGGGAGATTAGAGTATCGGTCGA,4.99
15,TACAGGCGTGAGCCACCGCGCCCCGCCCCCGCCTAGGGAGATTAGAGTATCGGTCGA,6.17
16,AACCCGCCCCCTCCCCCTGCCGGCGGCGCAGCCTAGGGAGATTAGAGTATCGGTCGA,6.05
17,TCCTGAGTGATTGTAGTGTCATTGTTATTTGCCTAGGGAGATTAGAGTATCGGTCGA,1.98
18,GGACTTTGGGCTGTGTTTTGCCCCTGCAGAGCCTAGGGAGATTAGAGTATCGGTCGA,4.12
19,CTTTGTAGCACTTTGGACCTCCACTTTGGAGCCTAGGGAGATTAGAGTATCGGTCGA,3.36
20,AGACTCAGCATGTCTTCTGACCTTTGGCAAGCCTAGGGAGATTAGAGTATCGGTCGA,6.98
21,ATGTGGGGCGTGTGTTAGACTTTGGACCTGGCCTAGGGAGATTAGAGTATCGGTCGA,9.77
22,GGACAAAGTTCGTGGAAAGTGGAAGAATGGGCCTAGGGAGATTAGAGTATCGGTCGA,0.952
23,TGTGACAGAAGTCATGTCTCATTGCCCCTTGCCTAGGGAGATTAGAGTATCGGTCGA,4.58

row,Sequence,binding signal [log2 normalized intensity]
1,CCGTCTCTCACCAAATCCCTGCCCACATCCGCCTAGGGAGATTAGAGTATCGGTCGA,2.23
2,TCTCAGGTGAGCAGAGGGAGGACAAAGTTCGCCTAGGGAGATTAGAGTATCGGTCGA,5.01
3,ACTTTGCCCTTTTTTTCTCTCCCCTTTTAAGCCTAGGGAGATTAGAGTATCGGTCGA,2.63
4,AGGTGTAACCTGCTCTCTCATGCCCTTTGCGCCTAGGGAGATTAGAGTATCGGTCGA,4.81
5,AGGGATTGTTTAGGTACAAAGTCCATTGGAGCCTAGGGAGATTAGAGTATCGGTCGA,8.46
6,GTCTTACTGATGGGCAAAGTTTTCAAGAATGCCTAGGGAGATTAGAGTATCGGTCGA,1.24
7,ATGCTATCTCCCAGTTCTTTTGACCTTTGCGCCTAGGGAGATTAGAGTATCGGTCGA,8.5
8,GCTGACCTTTGGTCTAAACCTACTTAGATCGCCTAGGGAGATTAGAGTATCGGTCGA,4.73
9,ACAGCACTTAGGGTTCAAAGGTTGTTGAGCGCCTAGGGAGATTAGAGTATCGGTCGA,6.67
10,GAGGTGGGCCCAGGGTTCTCTGTGACCTTTGCCTAGGGAGATTAGAGTATCGGTCGA,7.62
11,GATAAAGCAGGTTGTACCTTGACCCAAGAAGCCTAGGGAGATTAGAGTATCGGTCGA,5.6
12,AGCCTCTATGTCAGGCCATTTCACCTTTGCGCCTAGGGAGATTAGAGTATCGGTCGA,4.57
13,CCTCCTCTCTGGGTCAAAGGTCATCGCACCGCCTAGGGAGATTAGAGTATCGGTCGA,8.5
14,GCATGGCTCAGTCCAAGTCCAAAGGTCTGAGCCTAGGGAGATTAGAGTATCGGTCGA,6.28
15,GAGTGACCTGGTATTGCAAGTATTTCACCCGCCTAGGGAGATTAGAGTATCGGTCGA,1.59
16,GGACTAAGAATTGCTCAACCTGGACCTCATGCCTAGGGAGATTAGAGTATCGGTCGA,1.89
17,CATTCTCTAATCAGGTCGCTGCCTGCCCCTGCCTAGGGAGATTAGAGTATCGGTCGA,3.39
18,ATTCAGCATTGCTTGGGAGCAGTCCTTGGGGCCTAGGGAGATTAGAGTATCGGTCGA,-0.959
19,GGTGGGCTGCTCCCAGTGCCCTTTGAACTCGCCTAGGGAGATTAGAGTATCGGTCGA,8.91
20,CCTGAGCCTGGACCTTGGAATGTCAAGATTGCCTAGGGAGATTAGAGTATCGGTCGA,3.05
21,TTTTAATTAGAACTGTAATTGAGTAACCAGGCCTAGGGAGATTAGAGTATCGGTCGA,0.406
22,TCTTGTGGTAATCTCTTTTGTGTTAGAGGGGCCTAGGGAGATTAGAGTATCGGTCGA,1.02
23,CTGGACTTTCCTTTGTTGGGAGACTTTTTAGCCTAGGGAGATTAGAGTATCGGTCGA,1.45

row,Sequence,binding signal [log2 normalized intensity]
1,CCCCACCCCCACTGCCTGACCCCAAGTAATGCCTAGGGAGATTAGAGTATCGGTCGA,7.09
2,GAGGTCTGGACCCTTGGCACTTTCACGATAGCCTAGGGAGATTAGAGTATCGGTCGA,1.79
3,TTAACCTCTATTGACCTTCTTATTTGGAGAGCCTAGGGAGATTAGAGTATCGGTCGA,2.41
4,TGGGCTCCTGCCTTGGAGAAGTGAACTTTGGCCTAGGGAGATTAGAGTATCGGTCGA,5.62
5,GAAGGAGAGAGAGGGAGAGTGGCCTTTGGAGCCTAGGGAGATTAGAGTATCGGTCGA,4.12
6,TGAGACTTTCCTGTTGGGGAGCAAAGGTTAGCCTAGGGAGATTAGAGTATCGGTCGA,6.1
7,GAATGGCCAGAGTTCCTGTGCAAGCCCCTGGCCTAGGGAGATTAGAGTATCGGTCGA,-0.986
8,CTGTACACTTACAAGTGTACAAAGGTCACTGCCTAGGGAGATTAGAGTATCGGTCGA,8.53
9,TTTGGCCCCCAGAGCCCCGTGTCTCCCTACGCCTAGGGAGATTAGAGTATCGGTCGA,4.89
10,GGACTTTGGTCTCATGGGCCTAAACATTCCGCCTAGGGAGATTAGAGTATCGGTCGA,5.24
11,TGCTTCCAAGTTATGCAGACCTTTGCCCTTGCCTAGGGAGATTAGAGTATCGGTCGA,7.7
12,AACCAAGATAGTGACGGAGGTGACCTTTGGGCCTAGGGAGATTAGAGTATCGGTCGA,7.34
13,CCCTTTGACCTCTGCTTCCTGCTACAGAGCGCCTAGGGAGATTAGAGTATCGGTCGA,2.76
14,AAGACTTTGGACTTTGGACCTGAGGCTTTTGCCTAGGGAGATTAGAGTATCGGTCGA,10.3
15,GGAGAGAGTTTGGCCCCAGTTCCCATGGACGCCTAGGGAGATTAGAGTATCGGTCGA,1.45
16,TCACAGTGTGGGGCAAATCTGAGGTCAAAGGCCTAGGGAGATTAGAGTATCGGTCGA,2.51
17,GTGAACCTTTGTCCCGTTATGGCACCAAGAGCCTAGGGAGATTAGAGTATCGGTCGA,1.55
18,CCGGACATGGAGAGGTGAGACACGTGTGCCGCCTAGGGAGATTAGAGTATCGGTCGA,-0.118
19,GTGTTTAATGTTTTCATTCTGATTTGCACAGCCTAGGGAGATTAGAGTATCGGTCGA,0.934
20,CTAGGCAATCCCATGACCTTTGTACTAATGGCCTAGGGAGATTAGAGTATCGGTCGA,8.3
21,TTTGCCATTTGGAGAGAGTTTGGCCCCAGTGCCTAGGGAGATTAGAGTATCGGTCGA,2.83
22,GTTATCACAGGCTTGGAATGTTTCTGTATCGCCTAGGGAGATTAGAGTATCGGTCGA,0.74
23,GAATGCAACCACACCAACATGGACTTTGTCGCCTAGGGAGATTAGAGTATCGGTCGA,6.59

# Source: paper PMC10726135, “HNF4α isoforms regulate the circadian balance between carbohydrate and lipid metabolism in the liver”
